Screening results deposited in PubChem BioAssay by National Center for Advancing Translational Sciences (NCATS).
The entries come from a sample that favours hits as a whole.
Pf Dd2 growth: inhibitors of Plasmodium falciparum Dd2 growth | P. falciparum Dd2 growth, SYBR Green, 72 h | Potency, µM (highest dose often 28.9 µM), for inactives: top-dose activity, negative = inhibition, hits mostly inhibitors | 120,000 tested, 4.3% active; active means well fitted inhibition curve with a large enough effect;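 further: plate controls were DMSO vehicle for no effect and reference drug for full effect; nearly all actives have a fitted effect of over 65% in size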
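Infected erythrocytes (Dd2, 0.3% parasitemia, 2.5% hematocrit final) are added to compound in RPMI-1640/Albumax II medium, grown 72 h at 37C in low oxygen, then lysed with saponin/Triton-X containing SYBR Green and read by fluorescence.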
The depositor's hits bear a star; i = inactive; [ ] = another dose, or the depositor's remark. Potency means the concentration at half of the fitted maximal effect.

SMILES	Pf Dd2 growth
COc1ccc(OC)c(CNC(=O)c2cc3c(Cl)nc4ccccc4c3s2)c1	50%
C=CCCC(CN1CCSCC1)Oc1cc(CC)nc(C)n1 (stereo not given)	i
COc1ccc(N2CCN(C(=O)c3oc4ccccc4c3NC(=O)c3ccccc3OC)CC2)cc1	-11%
CC1=C[C@@H](CN2CCN(c3ncccn3)CC2)[C@H](C(C)C)C[C@H]1Cc1nnc(Cc2c[nH]c3ccccc23)o1	3.5µM*
O[C@@H]1C[C@@H](c2nc(Cc3ccccc3)no2)N(Cc2cc3ccccc3o2)C1	14µM*
Cc1noc([C@@H]2CN(C(=O)c3cccc4[nH]ccc34)C[C@H]2CO)n1	14%
COc1ccc(Cl)cc1C(=O)N1CCCN(c2cc(-c3ccc(C)c(C)c3)[nH]n2)CC1	i
Cc1cc(C(=O)NC2CC(=O)N(Cc3ccccc3C(F)(F)F)C2)nn1C (stereo not given)	-5%
COc1ccccc1Cn1c(CNS(=O)(=O)c2ccc(C(C)C)cc2)nc2cccnc21	i
CCN1c2cc(C(=O)Nc3ccc(SC)cc3)ccc2C(=O)N2CCCCC21 (stereo not given)	i
C[S+](=O)([O-])c1ccc(-c2nccc3c(=O)cc(-c4cccnc4)oc23)cc1	-8%[44.1 µM]
Cc1ccc(NC(=O)[C@H](CSCc2ccccc2)N2Cc3ccccc3C2=O)cc1	i
CN(Cc1ccc(F)cc1)S(C)(=O)=O	7%[44.1 µM]
O=C(NCC1CCCN(C(=O)c2cc(=O)[nH]c(=O)[nH]2)C1)c1cccs1 (stereo not given)	0%
CN(C)CCNC(=O)c1nc2nc(-c3ccccc3)c(Nc3ccc(F)cc3)cc2n1C	7.1µM*
Cc1cccc(Nc2nnc(-c3ccc(C)c(S(=O)(=O)N4CCN(C)CC4)c3)c3ccccc23)c1	10µM*
c1coc(CN[C@H]2CO[C@H]3[C@@H]2OC[C@@H]3n2nnnc2Oc2ccc(-n3cncn3)cc2)c1	27%
C[S+](=O)([O-])c1ccc(-c2nc(C(=O)NCc3ccc(F)cc3)n3ccncc23)cc1	11µM*
CCOC(=O)c1c(NC(=O)c2ccc(S(=O)(=O)N3CCC(C)CC3)cc2)sc2c1CCN(C)C2	8.9µM*
CN(CCc1noc(C2CN(C(=O)c3ccccc3C(F)(F)F)C2)n1)C(=O)C1CC1	-6%
O=C(Cc1cccc(F)c1)N1CCC(n2cc(-c3nc(C4CC4)no3)nn2)CC1	-10%
COC[C@@H]1CN(C(=O)COc2cccc(C)c2)C[C@H]1c1ccncc1	13%
Cc1ccc(C)c(NC(=O)NCC2CCOCC2)c1	1%
CCC(CC)C(=O)N1CC2CC(C1)[C@H]1CCCC(=O)N1C2 (stereo not given in full)	6%
COc1ccc(-n2c(/C=C/c3c(C)[nH]c4ccccc34)nc3ccccc3c2=O)cc1	-14%
SMILES	Pf Dd2 growth
CCn1cc(C(=O)NCCc2ccccc2)c(=O)c2cc(S(=O)(=O)N3CCOCC3)ccc21	-7%
Cc1cc(C)c(CNC(=O)c2cc(-c3ccccc3F)cc3c2OCCN3C(C)C)c(=O)[nH]1	-13%
CN(Cc1ccc(-c2ccccc2)cc1)Cc1ccc(C(F)(F)F)cc1	0%
CCCc1cc(N2CCC(NCCOC(C)C)CC2)nc(C)n1	-15%
CCc1ccc(C2CC(=O)c3c([nH]c(C(=O)OCCOc4ccccc4)c3C)C2)cc1 (stereo not given)	5µM*
CCOc1ccc(CC(=O)N2CCC(n3cc(-c4nc(-c5ccccc5)no4)nn3)C2)cc1 (stereo not given)	-15%
CC(C)NC(=O)NCc1nnc2n1C(C(=O)NCc1cccnc1)CC2 (stereo not given)	24%
COc1ccc(CCNC(=O)c2ccc3c(c2)N(Cc2ccccc2)C(=O)c2ccccc2S3=O)cc1OC (stereo not given)	i
Cc1ccc(NC(=O)Cn2c(C)cc3nc4n(c(=O)c32)CCC4)cc1Cl	i
CN1C(=O)CC(C(=O)O)C12CCN(Cc1nc(C(=O)O)co1)CC2 (stereo not given)	13%
COc1ccccc1CNC(=O)C1CCN(Cc2nc(-c3ccc(OC)c(OC)c3)oc2C)CC1	-7%
O=C(CCC1CCCC1)N1CCC2(CC1)CC(N(Cc1ccc(F)cc1)C1CC1)CCO2 (stereo not given)	3.5µM*
Cc1ccc(-c2ncc(C(=O)NCCC3=CCCCC3)c(-c3ccncc3)n2)cc1	-24%
CCc1cccc(NC(=O)c2cc3c(=O)n(Cc4ccccc4)ccc3nc2C)c1	-2%
Cc1cccc(NC(=O)c2c(NC(=O)c3ccco3)sc3c2CCC(C(C)(C)C)C3)c1 (stereo not given)	7.1µM*
Nc1c(C(=O)Nc2cccc(Br)c2)sc2nc3c(cc12)N1CCC3CC1	i
O=C(NC1CCCC1)c1ccc(CSc2nc3cccnc3n2Cc2ccc(F)cc2)cc1	28%
COc1ccc(-n2nc(C3CCN(Cc4ccc(N(C)C)cc4)CC3)[nH]c2=O)cc1	-3%
O=C1c2ccccc2-c2onc3c(N4CCN(C5CCCCC5)CC4)cc(NCCO)c1c23	5µM*
COc1ccccc1-c1ccc2ncc(Nc3ccc(C(N)=O)cc3)n2n1	i
CN1C(=O)C(CC(=O)NC2CC2)=C2CCCCC21 (stereo not given)	-12%
COc1ccc(NC(=O)Cn2nc3n(c2=O)CCCCC3)cc1OC	i
N#Cc1cccnc1N1CCN(Cc2cn(-c3ccccc3)nn2)CC1	-1%
O=C(N[C@H]1CCCNC1=O)C1=C[C@@H](NS(=O)(=O)c2cccs2)[C@@H](O)[C@H](O)C1	-8%[44.1 µM]
CC(=O)Nc1ccc(CN2C(=O)OC3(CCN(C(=O)c4scnc4C)CC3)C2(C)c2ccccc2)cc1 (stereo not given)	-3%
SMILES	Pf Dd2 growth
Cc1ccc(C)c(CSc2nc(-c3ccccc3F)nc3c2Cc2c(CO)cnc(C)c2O3)c1	8.9µM*
CC(C)C[C@@H]1N[C@H](C(=O)NCCN2CCOCC2)Cc2cn(Cc3ccccn3)c3cccc1c23	i
CCC(=O)N1CCCCCCNC(=O)[C@@H]2CCC[C@@H]21	11%
Cc1ccccc1CN1C(=O)c2ccccc2Sc2ccc(C(=O)N3CCCC3)cc21	-17%
Cc1cnc(CCNC(=O)C2CC2)n1CC1CC1	i
Cn1ncc(N2CCC(NC(=O)c3ccsc3)CC2)cc1=O	-17%
CCc1nc2cc(N3CCC(C(=O)NCc4cc(F)cc(F)c4)CC3)cnc2nc1CC	i
COc1ccc(-c2nn(-c3ccccc3)cc2CN2CCN3CCCC3C2)c(F)c1 (stereo not given)	7.1µM*
CN1CCN(c2ccc3nnc(-c4cc(C(=O)Nc5cccc(Cl)c5)ccn4)n3n2)CC1	i
COC(=O)c1ccc2c(c1)nc1n2[C@@H](CNCc2ccc(C(F)(F)F)cc2)COC1	i
COc1ccc2[nH]cc(CCNC(=O)C3(Cc4ccccc4)CCCCC(=O)N3)c2c1 (stereo not given)	2µM*
CC(O)CCNS(=O)(=O)c1ccc2c(c1)CN(C(=O)CCn1cccn1)CC2 (stereo not given)	-11%
Cc1cnc(C(=O)N[C@@H]2CCC[C@@H]2C(=O)NCCC2=CCCCC2)cn1	-9%
COc1ccc(S(=O)(=O)c2c(Nc3ccc(C)cc3C)sc(C(=O)c3ccc(F)cc3)c2N)cc1	11µM*
O=C(Cc1ccc(F)cc1)N1CCC(Cc2nc(-c3ccc(F)cc3)no2)CC1	34%
CC(=O)N[C@H]1CC[C@]2(C)CCC([C@H](C)C(=O)NCc3ccc(F)cc3)[C@H](O)[C@H]2[C@@H]1C (stereo not given in full)	i
O=C1CCN(C2CCCC2)CCCC(c2nc(-c3cccnc3)no2)CCN1 (stereo not given)	0.71µM*
COCCN1C(=O)c2ccccc2C(C(=O)Nc2ccc(F)cc2)C12CCCCC2 (stereo not given)	-19%
COc1ccc(C(=O)c2sc(Nc3cc(Cl)ccc3C)nc2N)cc1OC	54%
